D2 antagonist: antagonists of human D2 dopamine receptor; P14416; HEK293 TREx D2 cells, calcium flux, dopamine EC80; inhibition, % at 10 µM; actives 2% (n = 340,000); AID 485344; in the data active = inhibition above about 30%; inactive = below that, where a call was filed; also: 0% is about no effect
Target sequence (P14416 whole entry, looked up): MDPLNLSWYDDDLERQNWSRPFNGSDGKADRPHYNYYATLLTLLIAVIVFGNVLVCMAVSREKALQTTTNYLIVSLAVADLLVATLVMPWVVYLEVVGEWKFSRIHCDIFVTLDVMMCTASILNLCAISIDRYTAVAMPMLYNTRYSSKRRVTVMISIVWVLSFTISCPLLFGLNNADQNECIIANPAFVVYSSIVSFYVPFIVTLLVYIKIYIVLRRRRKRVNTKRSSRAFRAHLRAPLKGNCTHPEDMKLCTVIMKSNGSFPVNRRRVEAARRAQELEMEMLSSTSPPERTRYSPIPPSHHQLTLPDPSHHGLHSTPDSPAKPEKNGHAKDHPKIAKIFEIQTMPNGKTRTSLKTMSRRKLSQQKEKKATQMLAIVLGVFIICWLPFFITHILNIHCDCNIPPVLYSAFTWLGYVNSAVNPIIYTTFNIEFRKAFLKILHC
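Read-out: kinetic calcium fluorescence (1 cycle/s) in inducible HEK293 T-REx D2 cells after an EC80 dopamine addition that followed 180 s compound preincubation. Loss of the dopamine response indicates antagonism.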
D2 PAM-1: potentiates the human D2 dopamine receptor allosterically; actives 0.23% (n = 360,000); P14416; potentiation, % (no concentration beside the values); DiscoveRx D2 beta-arrestin cells, luminescence, 90 min; 100% = 57 uM dopamine signal; in the data active = potentiation above about 50%; inconclusive = mostly about 30% to 49%
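PathHunter D2 cells, attached overnight at 37 deg C, received compound in DMSO plus dopamine at EC20 (50 nM final) for 90 min at 37 deg C. Beta-arrestin recruitment was read as luminescence after 1 h with detection reagent at ambient temperature.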
D2 ag-1: agonists of human D2 dopamine receptor. activation, % at 2 µM. HEK293 T-REx D2 cells, calcium flux agonist mode. AID 485358. actives 0.53% (n = 340,000). P14416;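 active = activation over 3 SD above normal in the single-dose calcium agonist read, cut at about 30% in these data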; also: 0% is about no effect
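Tetracycline-induced HEK293 Trex cells with D2 receptor force-coupled to calcium signaling, plated overnight at 30 C and loaded with no-wash calcium dye. Calcium flux read kinetically for 180 s after compound addition; responses flag agonists.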
D2 PAM-2: D2 dopamine receptor (human) potentiation; potentiation, % at 10 µM; AID 485347; HEK293 T-REx D2, calcium flux, EC20 dopamine potentiation; actives 0.34% (n = 340,000);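 active = potentiation over 3 SD above the plate norm, cut at about 30% in these data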; also: 0% is about no effect
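Tetracycline-induced HEK293 T-REx cells force-coupled to calcium signalling expressed D2; compounds were pin-added after a 10 s baseline, read kinetically 180 s, then an EC20 dopamine challenge followed with a further 180 s calcium read.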
D2 ag-2: activates the human D2 dopamine receptor; P14416; DiscoveRx PathHunter D2 beta-arrestin, luminescence, 90 min; 100% = 57 uM dopamine signal; activation, % (concentration not given with the values); actives 0.084% (n = 360,000); in the data active = activation above about 40%; inconclusive = between about 15% and that limit
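DiscoveRx PathHunter D2 beta-arrestin cells (2,100/well) attached overnight, then compound-stimulated 90 min at 37 C in HBSS/10 mM HEPES/0.1% Tween-20 buffer; beta-galactosidase complementation read by luminescence after 1 h at ambient temperature. Dopamine 57 uM final (EC100) as control.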
Numbers without * were called inactive; ? = inconclusive; . = not tested or not shown. The list is not random: actives were taken first. Their share in the collection is about 2.4%.

SMILES	D2 antagonist	D2 PAM-1	D2 ag-1	D2 PAM-2	D2 ag-2
Cc1cccc(NC(=O)NC(C)C(c2cccs2)N2CCOCC2)c1 (stereo not drawn)	30*	-10	1	11	-6
CC(=O)OC1COC(OC(C)=O)CO1 (stereo not drawn)	.	-10	.	.	0
O=C(O)c1nn(CCOc2c(Cl)cccc2Cl)c(=O)c2ccccc12	4	-2	-1	45*	3
COCCn1c(SCC(=O)NC(C)c2ccc(F)cc2)nc2ccccc21 (stereo not drawn)	14	-6	-1	34*	-4
COc1cc(O)c(C(CC(=O)N2CCCC(C)C2)c2ccc(N(C)C)cc2)c(OC)c1 (stereo not drawn)	31*	-11	0	-4	-5
CCn1c(SCC(=O)Nc2ccc3c(c2)OCCO3)nnc1C1CC1	8	6	0	-22	-1
CCN(CC)C(=O)c1sc2c(c1C)c(=O)n(-c1ccc(Cl)c(Cl)c1)c(=O)n2Cc1cc(=O)n2c(C)cccc2n1	.	.	.	-2	.
Cc1ccc2[nH]c3c(c2c1)CNCC3	3	-22	1	-7	0
Cc1ccsc1/C=N/NC(=O)c1cccs1	2	-11	1	7	-1
COc1ccc(/C(N)=N/OC(=O)c2ccc(C)c([N+](=O)[O-])c2)cc1	0	132*	0	-1	?
Cc1ccc(Cn2c(CNC(=O)c3cccc(C)c3)nc3ccccc32)cc1	.	.	.	-9	.
COCCNC(=O)c1cccc(OC2CCN(Cc3cccc(C(C)=O)c3)CC2)c1	6	-2	1	-6	-6
Cc1ccc(NC(=S)N(CCCN2CCCC(C)C2)Cc2ccco2)cc1C (stereo not drawn)	46*	-35	.	-24	-5
CC(=O)N1CCc2cc(C(=O)CN3CCN(c4cccc(Cl)c4)CC3)ccc21	73*	-13	54*	-16	10
O=C(O)C1C2CCC(C2)C1C(=O)NCCc1ccccc1 (stereo not drawn)	10	-1	36*	-13	-1
CN(C(=O)COC(=O)C12CC3CC(CC(C3)C1)C2)c1c(N)n(Cc2ccccc2)c(=O)[nH]c1=O	47*	-12	0	6	-3
COc1cccc(/C=N/NC(=O)CNC(=O)/C=C\c2ccccc2)c1O	54*	2	0	-16	3
CC(C)CN1CCC(=O)N([C@H](CSc2ccc(Br)cc2)Cc2ccccc2)CC1	36*	-9	0	-10	2
CCS(=O)(=O)N1Cc2ccccc2CC1C(=O)Nc1cccc(OC)c1 (stereo not drawn)	34*	-2	-1	0	-2
COc1ccc(CC(=O)NNC2=Nc3cccc4cccc2c34)cc1	27	-20	0	-23	-2
CCc1ccc(CCC(=O)Nc2ccc(Cl)cc2)o1	42*	-5	-1	-12	1
COc1cc(OC)c(-c2c3cc(O)c(=O)cc-3oc3cc(O)c(O)cc23)cc1OC	-96	-39	148*	-14	-14
COC(=O)c1[nH]c2cc(C)ccc2c1NC(=O)CN1CCOCC1	5	0	-1	-15	0
Cc1ccc(S(=O)(=O)NC(=O)C2(C)CCN2C(=O)COc2ccc(Cl)cc2)nc1 (stereo not drawn)	.	-12	.	.	-2
Cc1cccc(N2CCN(CCCNC(=O)c3ccc(NC(=O)C4=CSCCO4)cc3)CC2C)c1 (stereo not drawn)	36*	4	16	-28	1
SMILES	D2 antagonist	D2 PAM-1	D2 ag-1	D2 PAM-2	D2 ag-2
CCc1ccc2nc(N(CCCN(C)C)C(=O)c3ccc(S(=O)(=O)N4CCCc5ccccc54)cc3)sc2c1	3	-11	2	11	-7
COc1ccc(CNC(=O)Cc2c(C)c3c(cc(C)c4c(C)coc43)oc2=O)cc1OC	.	.	0	11	.
CSc1c(CC(=O)NCCO)n(C)c2ccccc12	2	2	0	3	0
CCOc1ccc(-c2cc(NC(=O)c3ccccc3)c(C(=O)OC)s2)cc1	.	.	-1	11	.
CCCN1C2CCCC1CC(NC(=S)Nc1cccc(C)c1C)C2 (stereo not drawn)	-16	-13	0	-10	-3
Cc1ccc(Cn2nnc3c(=O)[nH]c(C4CCCN(S(=O)(=O)c5ccc(F)cc5)C4)nc32)cc1 (stereo not drawn)	-19	-4	0	.	-2
CC(C)(C)c1ccc(C(=O)O/N=C(\N)c2ccccc2)cc1	27	19	1	-4	40*
c1ccc(OCCNc2nc(NCC3CC3)nc3cc(-c4ccccc4)sc23)cc1	.	-20	.	.	44*
N#CCCn1cc(/C=N/N=C2\NC(=O)C(CC(=O)O)S2)c(-c2ccc(F)cc2)n1 (stereo not drawn)	35*	-6	0	3	-2
CCOC(=O)c1cc2c(=O)n3ccccc3nc2n(CCOC)c1=NC(=O)C(C)(C)C	-14	11	0	-11	-1
COc1cc2ccnc(Cc3cccc(OC)c3OC)c2cc1OC	-4	55*	1	0	15
CCc1cccc(CN2CCC(CNC(=O)Nc3ccc(Cl)cc3)CC2)c1	35*	-21	0	-17	-4
COc1ccccc1N=Cc1nc(-c2ccccc2)oc1OC(C)=O	50*	5	0	-9	-1
Cc1ccc(-c2nc3ccccc3c(=O)n2O)cc1	-11	1	0	22	-5
O=c1c(/C=C(\O)c2ccc(F)cc2)nc2ccccc2n1-c1ccccc1	4	-16	44*	-10	-7
CC(C)(C)Cc1c(-c2ccco2)nc2ccc(Cl)cn12	.	-5	.	.	-5
CCN=c1scc(C)n1/N=C/c1cc(Br)c(O)c(Br)c1	-18	-1	0	-4	-2
CC(=O)Nc1sc(N/N=C\c2ccccc2Cl)nc1-c1cccs1	-11	55*	-1	23	14
COc1ccc(-c2nc(CS(=O)CC(=O)NCc3ccc(F)cc3)c(C)o2)cc1 (stereo not drawn)	9	-19	-1	10	-6
O=C(CSc1nc2ccsc2c(=O)n1-c1ccc(Br)cc1)NCc1ccccc1	.	.	-1	-10	.
Cc1nn2c(=O)cc(COC(=O)c3ccccc3NC(=O)c3cccs3)nc2s1	.	.	2	-1	.
COc1cc(OC)c(OC)cc1CN1CCN(c2ccccc2OC)CC1	70*	-21	0	-15	1
CCOC(=O)c1nccnc1C(=O)Nc1cccc(C(F)(F)F)c1	32*	-10	-1	-16	0
Cc1ccc(NC(=O)COC(=O)c2ccc3c(c2)OCCO3)cc1	3	-1	-3	4	0
O=C(NCCc1cccc(F)c1)C1CCC(=O)N(C2CCCCCC2)C1 (stereo not drawn)	34*	-4	0	-4	5
Cc1nn(Cc2ccc([N+](=O)[O-])cc2)c(=O)n1-c1ccc(F)cc1	-17	-14	0	17	-3
Cc1ccc(NC(=O)CCNC(=O)c2ccco2)cc1Cl	36*	-5	0	-1	-4
